Screens deposited in PubChem BioAssay by National Center for Advancing Translational Sciences (NCATS).
This is a sample that favours compounds with a hit; in the whole collection about 3.1% have one here.
TR SRC2 fluor cs = counter-screen for TRb-SRC2 inhibitors: fluorescence interference; TRb/SRC2 Texas Red total fluorescence interference; Potency, µM (series often up to 106 µM), inactives show at the highest dose fluorescence change, negative = quenching; actives 0.29% (n = 280,000); AID 1479; active = well fitted curve in either direction with a large enough effect; inconclusive = small, poorly fitted or top-dose-only effect
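Human TRb ligand-binding domain at 0.6 uM with 20 nM Texas Red SRC2 peptide in Tris buffer containing 1 uM T3 and 5% DMSO, incubated with compound 5 h at ambient temperature. Total fluorescence (555/632 nm) calculated as parallel + 2 × perpendicular.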
RGS12 GoLoco inh = blocks human Gai1 binding to RGS12 GoLoco peptide, red readout. Gai1:RGS12 GoLoco peptide FP, rhodamine, 10 min. AID 880. actives 0.44% (n = 230,000). P63096. Potency, µM (highest dose often 61.6 µM), without a hit: top-dose activity, negative = inhibition, actives largely listed as inhibitors; active = well fitted inhibition curve with a large enough effect, not every such curve was filed as active; inactive = no such curve, though single readings can be large or run the other way; note: nearly all actives have a fitted effect of over 30% in size
Target sequence (P63096 whole entry, looked up): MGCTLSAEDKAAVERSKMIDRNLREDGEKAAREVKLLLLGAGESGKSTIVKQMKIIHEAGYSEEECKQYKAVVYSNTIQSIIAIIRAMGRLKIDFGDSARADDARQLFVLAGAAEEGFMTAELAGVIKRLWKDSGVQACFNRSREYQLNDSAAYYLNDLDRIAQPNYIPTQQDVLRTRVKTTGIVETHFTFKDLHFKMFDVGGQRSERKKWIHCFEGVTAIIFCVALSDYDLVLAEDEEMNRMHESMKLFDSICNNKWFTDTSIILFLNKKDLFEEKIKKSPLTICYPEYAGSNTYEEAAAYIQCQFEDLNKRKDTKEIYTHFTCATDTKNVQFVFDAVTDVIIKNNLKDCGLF
Tau fluor counter = counter-screen for tau fibril formation inhibitors | tau K18 P301L Alexa594 fluorescence, heparin fibrillization | actives 0.93% (n = 280,000) | Potency, µM (series often up to 57.7 µM), without a hit: at the top dose activity change, negative = decrease; note: nearly all actives have a fitted effect of over 55% in size
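Human tau K18 P301L (15 uM unlabeled, 0.24 uM Alexa 594-labeled) in 100 mM sodium acetate pH 7 with 20 uM heparin, 6 hr at 37 C. ThT 30 uM added, 1 hr ambient; Alexa 594 FP and total fluorescence read at 555/632 nm.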
Tau FP inhib = inhibitors of human tau fibril formation; actives 0.39% (n = 280,000); P10636; Potency, µM (doses to about 57.7 µM), without a hit: top-dose activity, negative = inhibition, actives largely listed as inhibitors; K18 P301L tau heparin fibrillization, Alexa594 FP, 6 h; note: nearly all actives have a fitted effect of over 55% in size
Target sequence (P10636 561-689 P618L limits assumed): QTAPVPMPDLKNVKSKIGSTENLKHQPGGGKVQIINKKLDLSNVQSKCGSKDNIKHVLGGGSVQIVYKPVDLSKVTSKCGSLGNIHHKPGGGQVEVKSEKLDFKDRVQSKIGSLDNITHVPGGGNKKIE
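Recombinant K18 P301L […], labeled with Alexa 594 at 0.24 uM over 15 uM unlabeled; heparin inducer 20 uM final; 37 C, 6 hr; FP endpoint.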
Tau ThT inhib = tau fibrillization inhibition (ThT binding). AID 1460. actives 2.1% (n = 270,000). Potency, µM (series often up to 57.4 µM), without a hit: top-dose activity, negative = inhibition, hits mostly inhibitors. recombinant tau K18 P301L (four-repeat tau fragment), heparin-induced fibrillization, ThT fluorescence; note: nearly all actives have a fitted effect of over 55% in size
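In this qHTS, human K18 P301L tau is incubated with compound and heparin for 6 hr at 37 C, and Thioflavin T fluorescence then reports fibril load.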
TRb SRC2 PPI = disrupts binding of human TR beta to SRC2 | TRbeta-SRC2 peptide binding, fluorescence polarization; receptor liganded with 1 µM T3 | Potency, µM (series often up to 106 µM), for inactives: at the top dose activity change, negative = inhibition, hits mostly inhibitors | actives 0.065% (n = 280,000) | AID 1469;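 note: plate controls were bound peptide for no effect and peptide without receptor for full effect; nearly all actives have a fitted effect of over 50% in size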
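Compounds were added to 0.6 uM TRb ligand-binding domain and 20 nM Texas Red-labeled SRC2 peptide in Tris buffer containing 1 uM T3, incubated 5 hr at ambient temperature, then read by fluorescence polarization.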
Starred values were filed as active, the others as inactive; ? = inconclusive; nt = no result given; ! = not confirmed by another sample; [ ] = dose if it differs, or a comment. Unless noted, calls come from the whole dose curve; as a rule, active = well fitted curve in the direction sought with a large enough effect; inconclusive = small, poorly fitted or top-dose-only effect, or another doubt; inactive = no such curve, though single readings can be large; an effect the other way counts as inactive or inconclusive. Unless noted, % is set by controls: 0 for no effect and ±100 for the full control effect; potency is the fitted concentration of half-maximal effect.

SMILES	TR SRC2 fluor cs	RGS12 GoLoco inh	Tau fluor counter	Tau FP inhib	Tau ThT inhib	TRb SRC2 PPI
CCCc1cc2c(n1Cc1ccc(C)cc1)C(C)C1CN(C(=O)c3ccccc3)C(C)(C(=O)OC)C21 (stereo not drawn)	1%	31%	-27%	-6%	?	2%
COc1cc2c(cc1OC)-c1c3c(cc4c1[C@@H](C2)N(C)CC4)OCO3	-5%	4%	-27%	-4%	?	-27%
Cc1cc(C)n(-c2ccc(NN=C(C#N)C#N)cc2)n1	-5%	-6%	?	8%	5µM*	0%
CCOc1ccc2nc(N=Nc3c(O)[nH]c(=O)[nH]c3=O)sc2c1	-26%	3%	-17%	1%	4.5µM*	6%
CCn1c(O)c(N=Nc2cccc(S(=O)(=O)N3CCOCC3)c2)c(=O)n(CC)c1=S	0%	-1%	-21%	3%	?	0%
CCOC(=O)c1[nH]ncc1CN1CCCC(C(=O)c2cccc(Cl)c2)C1 (stereo not drawn)	0%	6%	-6%	4%	-10%	-2%
CCN(CC)c1ccc(N=Cc2c(O)n(-c3ccccc3)c(=O)[nH]c2=O)cc1	-2%	77%	?	-13%	nt	12%
O=C(CNC(=O)c1cccs1)NCC(=O)OCC(=O)c1ccc([N+](=O)[O-])cc1	0%	3%	-10%	?	?	8%
NC1=NC([S][Hg][c]2ccc(N)cc2)c2ncn([C@@H]3O[C@H](CO)[C@@H](O)[C@@H]3O)c2N1 (stereo partly drawn)	nt	0.5µM*	nt	nt	nt	nt
COc1cc(OC2CCN(C(C)=O)CC2)ccc1C(=O)N1CCC(N2C(=O)OCc3ccccc32)CC1	2%	-3%	3%	8%	0%	0%
CCn1c(P(C)(=O)O)nc2ccccc21	-5%	3%	-7%	-3%	-9%	-7%
CNC(=O)OCCc1n(C)cc[n+]1C	-1%	1.6µM*	4%	-5%	2%	-8%
Nc1c(C(=O)Nc2ccc(Cl)cc2)sc2nc3c(cc12)N1CCC3CC1	?	nt	?	-22%	?	-9%
O=c1[nH]c(=S)n(-c2ccc(Cl)cc2)c(O)c1C=Nc1ccc(N2CCOCC2)cc1	2%	21%	?	-7%	25µM*	-1%
COc1ccc2c3c([nH]c2c1)C(C)=NCC3	0%	13%	?	3%	?	-4%
CCOc1ccc(N2C(=O)NC(=O)/C(=C\c3ccc(N4CCOCC4)cc3C)C2=O)cc1	?	128%	-18%	-14%	?	-8%
O=C1NC(=O)C(=Cc2ccc(Oc3ccc([N+](=O)[O-])cc3)cc2)C(=O)N1	0%	8%	-8%	?	13µM*	-3%
CC(C)N1C(=O)/C(=C/C=C/c2ccco2)C(=O)N(Cc2ccco2)C1=O	-7%	174%	-30%	?	28µM*	19%
COc1ccc(N2C(=O)NC(=O)/C(=C/c3ccc([N+](=O)[O-])s3)C2=O)cc1	1%	179%	?	32µM*	nt	25%
C/C(=N\Nc1cccc2ccccc12)c1c(O)n(Cc2ccccc2)c(=O)[nH]c1=O	17%	92%	?	?	18µM*	24%
O=C1NC(=S)N(c2ccccc2)C(=O)C1C(c1ccncc1)C1C(=O)NC(=S)N(c2ccccc2)C1=O (stereo not drawn)	-4%	12%	-4%	0%	?	-1%
Clc1cccc(N2CCNCC2)c1	28µM*![fluorescent]	-13%	-1%	1%	-5%	8.9µM*!
CCC(=O)OC1CCC2C3CCC4=CC(=O)CC[C@@]4(C)C3CC[C@]12C (stereo partly drawn)	0%	14µM*	-11%	7%	?	5%
CCNC(C)Cc1cccc(C(F)(F)F)c1 (stereo not drawn)	0%	14%	-15%	?	-8%	11%
CCC(C)N1C(=O)NC(=O)C2(Cc3c(ccc4ccccc34)N(C)C2)C1=O (stereo not drawn)	-4%	-18%	?	?	16µM*	-3%
